The record followed here is publication PMC5515408, “Sequence-specific DNA binding by MYC/MAX to low-affinity non-E-box motifs”.

In all, about 5,000 sequences were measured (“log2 normalized fluorescence”: median about 0.089, highest 2% from about 0.81 on). This excerpt belongs to a sample that is enriched for the highest values.

Sequence of MYC (p64);MAX (p21), in MYC:MAX (P01106 16-454, chain 1 of 2): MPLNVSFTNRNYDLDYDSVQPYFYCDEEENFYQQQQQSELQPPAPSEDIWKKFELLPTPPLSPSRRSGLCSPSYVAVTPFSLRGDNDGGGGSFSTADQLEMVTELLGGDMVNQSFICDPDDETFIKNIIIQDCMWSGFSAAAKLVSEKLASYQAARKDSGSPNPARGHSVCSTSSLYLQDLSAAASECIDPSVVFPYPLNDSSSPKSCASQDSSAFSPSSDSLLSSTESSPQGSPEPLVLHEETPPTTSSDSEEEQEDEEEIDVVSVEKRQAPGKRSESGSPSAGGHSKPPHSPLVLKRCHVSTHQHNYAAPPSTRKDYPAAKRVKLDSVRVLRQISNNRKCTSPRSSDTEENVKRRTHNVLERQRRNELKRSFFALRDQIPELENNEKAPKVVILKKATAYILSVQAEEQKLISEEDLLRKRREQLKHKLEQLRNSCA
Sequence of MYC (p64);MAX (p21), in MYC:MAX (P61244 other isoform, or with tags, fused parts or gaps |, chain 2 of 2): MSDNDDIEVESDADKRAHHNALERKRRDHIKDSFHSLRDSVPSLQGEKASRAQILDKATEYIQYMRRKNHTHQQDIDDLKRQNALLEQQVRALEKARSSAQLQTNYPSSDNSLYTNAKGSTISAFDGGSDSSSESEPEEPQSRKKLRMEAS

The test addresses MYC (p64);MAX (p21), in MYC:MAX (human;human, UniProt P01106-1;P61244-2 1-439;1-151, |). Briefly: protein-binding microarray (anti-MAX antibody); PBM: 15 mM Tris-HCl pH 7.5, 100 mM KCl, 0.075% NP40, 7.5 mM beta-mercaptoethanol, 375 ng/ul BSA, 8 ng/ul poly(dA-dT):(dA-dT), 550 ng complex, 60 min, room tempe; high values mean tight binding. The following applies: protein: recombinant;recombinant; tags: 6xHis;6xHis; copies: 1;1; label: 3' end of printed strand (linker) attached to glass slide; dsDNA, one strand shown. Put shortly: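 A custom Agilent glass array held ~5000 unique 12-nt sequences in triplicate spots, made double-stranded by primer extension. His-tagged human MYC:MAX or MAX:MAX dimers (550 ng, produced in E. coli) were applied for 60 min at room temperature in Tris-KCl buffer, pH 7.5, with NP40, BSA and poly(dA-dT) competitor. Anti-MAX and secondary antibodies detected bound protein, with scanning at 543 nm, and binding is given as log2 normalized fluorescence.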
“CCGGCTTACACGTGGAATTAATAGCTAAGATTACTATATCGACG”: the binding signal was 0.667 log2 normalized fluorescence.
For the sequence “CCGGCTGAACCTCAGTATTAATAGCTAAGATTACTATATCGACG”, the binding signal is 0.265 log2 normalized fluorescence.
The result for “CCGGCTGACAAGTGGGATTAATAGCTAAGATTACTATATCGACG” reads 0.302 log2 normalized fluorescence; that for “CCGGCTGACACGCGAGATTAATAGCTAAGATTACTATATCGACG”, 0.438 log2 normalized fluorescence.
The result for “CCGGCTGGCACGTGGTATTAATAGCTAAGATTACTATATCGACG” reads 0.809 log2 normalized fluorescence; that for “CCGGCTCACACGTGGGCTTAATAGCTAAGATTACTATATCGACG”, 0.832 log2 normalized fluorescence; that for “CCGGCTGACACGTGAAGTTAATAGCTAAGATTACTATATCGACG”, 0.527 log2 normalized fluorescence.
With “CCGGCTAACACATGGTATTAATAGCTAAGATTACTATATCGACG” the figure was 0.6 log2 normalized fluorescence; with “CCGGCTGAAACAACGTATTAATAGCTAAGATTACTATATCGACG”, 0.159 log2 normalized fluorescence.
Regarding “CCGGCTAATACGTGGTATTAATAGCTAAGATTACTATATCGACG”, the binding signal was 0.38 log2 normalized fluorescence.
The result for “CCGGCTGGAGCGTGGTATTAATAGCTAAGATTACTATATCGACG” reads 0.418 log2 normalized fluorescence; that for “CCGGCTGAAAAGAGGTATTAATAGCTAAGATTACTATATCGACG”, -0.00138 log2 normalized fluorescence.
With “CCGGCTGACGACACGTATTAATAGCTAAGATTACTATATCGACG” the figure was 0.2 log2 normalized fluorescence; with “CCGGCTGACGTTTGGTATTAATAGCTAAGATTACTATATCGACG”, 0.243 log2 normalized fluorescence; with “CCGGCTGAAGTTGTGTATTAATAGCTAAGATTACTATATCGACG”, 0.0113 log2 normalized fluorescence.
With “CCGGCTTACACGTGATATTAATAGCTAAGATTACTATATCGACG” the figure was 0.75 log2 normalized fluorescence.
Regarding “CCGGCTTACACGTGGGATTAATAGCTAAGATTACTATATCGACG”, the binding signal was 0.81 log2 normalized fluorescence.
As for “CCGGCTGACGATCAGTATTAATAGCTAAGATTACTATATCGACG”, the binding signal was -0.0317 log2 normalized fluorescence.
The result for “CCGGCTGATGGCCTGTATTAATAGCTAAGATTACTATATCGACG” reads 0.18 log2 normalized fluorescence.
The result for “CCGGCTGAATCAGAGTATTAATAGCTAAGATTACTATATCGACG” reads 0.0753 log2 normalized fluorescence.
With “CCGGCCGCGACGTGGTATTAATAGCTAAGATTACTATATCGACG” the figure was 0.471 log2 normalized fluorescence; with “CCGGCTGAAGTTCAGTATTAATAGCTAAGATTACTATATCGACG”, 0.0781 log2 normalized fluorescence.
For “CCGGCTGACACGTGGACTTAATAGCTAAGATTACTATATCGACG”, the binding signal is 0.734 log2 normalized fluorescence.
With “CCGGCTAACACGCGGTATTAATAGCTAAGATTACTATATCGACG” the figure was 0.819 log2 normalized fluorescence; with “CCGGCTGAGCCATCGTATTAATAGCTAAGATTACTATATCGACG”, 0.0938 log2 normalized fluorescence; with “CCGGCCGACACGTGGTATTAATAGCTAAGATTACTATATCGACG”, 1.07 log2 normalized fluorescence.
With “CCGGCTAACACGTGGTATTAATAGCTAAGATTACTATATCGACG” the figure was 0.946 log2 normalized fluorescence.
With “CCGGCTGACACGTTGCATTAATAGCTAAGATTACTATATCGACG” the figure was 0.792 log2 normalized fluorescence; with “CCGGCTAACACGCGGTCTTAATAGCTAAGATTACTATATCGACG”, 0.739 log2 normalized fluorescence; with “CCGGCTCGCACGTGGTATTAATAGCTAAGATTACTATATCGACG”, 0.665 log2 normalized fluorescence.
On to “CCGGCTCACACGATGTATTAATAGCTAAGATTACTATATCGACG”, for which the binding signal is 0.603 log2 normalized fluorescence.
Consider “CCGGCTGACTCGTGCTGTTAATAGCTAAGATTACTATATCGACG”, for which the binding signal was 0.41 log2 normalized fluorescence.
For the sequence “CCGGCTGAAACACAGTATTAATAGCTAAGATTACTATATCGACG”, the binding signal was 0.249 log2 normalized fluorescence.
With “CCGGCCGACACGTGCTTTTAATAGCTAAGATTACTATATCGACG” the figure was 0.852 log2 normalized fluorescence; with “CCGGCTGACGGACAGTATTAATAGCTAAGATTACTATATCGACG”, 0.124 log2 normalized fluorescence.
With “CCGGCTGACACGTGTAATTAATAGCTAAGATTACTATATCGACG” the figure was 0.708 log2 normalized fluorescence; with “CCGGCTGACACACGGTCTTAATAGCTAAGATTACTATATCGACG”, 0.354 log2 normalized fluorescence; with “CCGGCTGAGGCGAAGTATTAATAGCTAAGATTACTATATCGACG”, 0.0114 log2 normalized fluorescence.
The result for “CCGGCTCACACGTGGTATTAATAGCTAAGATTACTATATCGACG” reads 0.998 log2 normalized fluorescence; that for “CCGGCTGCCACGTCGTATTAATAGCTAAGATTACTATATCGACG”, 0.37 log2 normalized fluorescence.
Regarding “CCGGCTGATACAGTGTATTAATAGCTAAGATTACTATATCGACG”, the binding signal is 0.0568 log2 normalized fluorescence.
The result for “CCGGCTGTCACGTGCTATTAATAGCTAAGATTACTATATCGACG” reads 0.591 log2 normalized fluorescence; that for “CCGGCTGACTTCAGGTATTAATAGCTAAGATTACTATATCGACG”, 0.148 log2 normalized fluorescence; that for “CCGGCTGACTACATGTATTAATAGCTAAGATTACTATATCGACG”, 0.419 log2 normalized fluorescence.
In the case of “CCGGCCGTCACGTGGTTTTAATAGCTAAGATTACTATATCGACG”, the binding signal was 0.74 log2 normalized fluorescence.
With “CCGGCTGATCATTTGTATTAATAGCTAAGATTACTATATCGACG” the figure was 0.247 log2 normalized fluorescence.
“CCGGCTATCACGTGGTATTAATAGCTAAGATTACTATATCGACG”: the binding signal is 0.71 log2 normalized fluorescence.
The result for “CCGGCTGACAGTCGGTATTAATAGCTAAGATTACTATATCGACG” reads 0.0326 log2 normalized fluorescence; that for “CCGGCAAACACGTGGTATTAATAGCTAAGATTACTATATCGACG”, 1.02 log2 normalized fluorescence.
“CCGGCTGACACGTGCAGTTAATAGCTAAGATTACTATATCGACG”: the binding signal was 0.746 log2 normalized fluorescence.
The result for “CCGGCCGACAGCCGGTTTTAATAGCTAAGATTACTATATCGACG” reads -0.0407 log2 normalized fluorescence; that for “CCGGCAGACACGAGGTATTAATAGCTAAGATTACTATATCGACG”, 0.93 log2 normalized fluorescence; that for “CCGGCTTACACGTGGTGTTAATAGCTAAGATTACTATATCGACG”, 0.827 log2 normalized fluorescence.
With “CCGGCTGAGCATGCGTATTAATAGCTAAGATTACTATATCGACG” the figure was 0.461 log2 normalized fluorescence; with “CCGGCTGAATTACCGTATTAATAGCTAAGATTACTATATCGACG”, 0.041 log2 normalized fluorescence; with “CCGGCTGACACGTGGCATTAATAGCTAAGATTACTATATCGACG”, 0.835 log2 normalized fluorescence.
With “CCGGCCAACACGTGGTATTAATAGCTAAGATTACTATATCGACG” the figure was 0.937 log2 normalized fluorescence.
